PubChem BioAssay AID904 (National Center for Advancing Translational Sciences (NCATS), 2007)
The whole screen tested about 55,000 compounds, of which about 530 (0.96%) were called active. Inconclusive results (about 7%) are left out. This excerpt belongs to a sample that is enriched for actives. Unmarked numbers belong to inactive results. Calls come from the whole dose curve; as a rule, active = well fitted cell-killing curve with a large enough effect; inconclusive = small, poorly fitted or top-dose-only effect; inactive = no such curve, though single readings can be large or run the other way.

assay: qHTS Screen for Compounds that Selectively Target Cancer Cells with p53 Mutations: Cytotoxicity of p53 Null Cells at the Nonpermissive Temperature; details: H1299 p53-null (neo) cells, 39C, ATPlite viability, 24 h; series mostly up to 46.1 µM; activity, negative = cell killing: at the top concentration; note: nearly all actives have a fitted effect of over 50% in size;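 for activity, negative = cell killing: 0% = DMSO only and -100% = full killing by 100 µM tamoxifen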
From the text: NIH Chemical Genomics Center [NCGC] NIH Molecular Libraries Screening Centers Network [MLSCN] MLSCN Grant: 1 X01 MH079844-01 Assay Submitter (PI): Dr. SUN, YI, University of Michigan NCGC Assay Overview: Synthetic Lethal Screen for Compounds to Kill Cancer Cells with p53 Mutation. Tumor suppressor gene p53 serves as a major cellular barrier against tumorigenesis. […] The goal of this screening is to identify small molecule probes that selectively kill cancer cells with mutations in p53. This screening was carried out using two lines of H1299 lung cancer cells. The H1299-p53 A138V line express a temperature sensitive p53 mutant (p53ts) in which the mutant p53 protein (A138V) is in the mutant confirmation when grown at 39C (the nonpermissive temperature) and in the wild type conformation when grown at 32C (the permissive temperature). A H1299-neo line (p53 null) grown at both 39C and 32C were used as counter-screens to filter out false positive associated with temperature shifting. The small molecular compounds that selectively target mutant p53-containing cancer cells were selected as candidate probes for further study. A cytotoxicity assay based on the measurement of ATP contents in cells was used in this screen. Concentration-responses of all the compounds in the library collection were determined in qHTS using the cell lines and temperature conditions as above.
NCGC Assay Protocol Summary: Both the H1299-p53A138V and H1299-neo cell lines were provided by Dr.Yi Sun, a PI at the University Michigan. The cells were maintained and cultured at 37C. The resuspended frozen cells were used to plate the cells in the 1536-well assay plates at a density of 600 cells per well in 5 ul medium. The assay plates with the cells were incubated at 37C for 16 to 30 hours before the experiments. The library compounds in DMSO solution were added to the cells in assay plates and incubated 24 hours at 39C (for mutant p53 conformation) or 32C (for normal p53 conformation as control). An ATP_lite assay kit (PerkinElmer) was used to determine the cell viability. Tomaxifen (100uM) was used as the positive control for cell killing. Data were normalized to the controls for basal activity (DMSO only) and 100% killing (100uM tamoxifen). AC50 values were determined from concentration-response data modeled with the standard Hill equation. P53 assay protocol: 1. Reagent; 5 uL H1299-p53A138V or H1299-neo cell cells/well 2. Time; overnight; 37C incubation 3. Compounds; 23 nL; 5.9 nM to 46 uM 4. Controls; 23 nL; Tamoxifen 100 uM 5. Time; 24 hr; 39C incubation 6. Reagent; 3 uL; ATP_Lite reagent 7. Time; 20 min; Room Temperature 8. Detection; Luminescence; Viewlux plate reader Keywords: p53, synthetic lethal, cancer, cell viability, cytotoxicity, H1299 cell line, luminescence, MLSMR, MLSCN, NIH Roadmap, qHTS, NCGC
Potency is the fitted concentration of half-maximal effect.

| SMILES | activity, negative = cell killing | Potency |
| --- | --- | --- |
| O=C(ON=C1CCN(S(=O)(=O)c2ccccc2)CC1)c1ccc(Cl)cc1 | 19.7% |  |
| O=C(Cn1ncc2c3ccccc3n(Cc3ccccc3)c2c1=O)NC1CCCCCC1 | -12.2% |  |
| COc1ccc(C(=O)Nc2onc3c2CCCC3)cc1 |  | 7.94 µM (active) |
| Cc1ccc(Nc2c(-c3ccc(C)s3)nc3ccccn23)cc1 | -7.56% |  |
| COc1ccc(CCN2C(=O)C3CC=C(C)CC3C2=O)cc1OC (stereo unspecified) | 9.02% |  |
| COc1ccc(NC(=O)CC2C(=O)OCC3CCCCN32)cc1Cl (stereo unspecified) | 14% [at 1.84 µM] |  |
| Cc1ccc(CCNC(=O)c2ccc(CS(=O)(=O)Cc3cccc(C)c3)o2)cc1 | 14.9% |  |
| COc1ccc(Nc2cc(C(=O)NCCCN(C)c3ccccc3)c3ccccc3n2)c(OC)c1 | 31.5% |  |
| Cc1cc(C)cc(-n2c(SCC(=O)NCC3CCCO3)nc3c([nH]c4ccccc43)c2=O)c1 (stereo unspecified) | 3.52% |  |
| CC(C)NC(=S)N1CCN(C(c2ccccc2)c2ccccc2)CC1 | 2.42% [at 1.84 µM] |  |
| Cc1cccc(NC(=O)Cn2nc(-c3ccc(Cl)cc3)c3ccccc3c2=O)c1 | 1.82% |  |
| COc1ccc(NC(=O)c2cc3cc(C)ccc3n2C)cc1 | -7.99% |  |
| O=C(CSc1oc(-c2ccc(F)cc2)nc1S(=O)(=O)c1ccc(Br)cc1)NC1CCCCC1 | -7.12% |  |
| CCC(=O)N1c2ccccc2CC1C(=O)N1CCN(c2ccccc2F)CC1 (stereo unspecified) | -6.5% |  |
| CCc1ccc(CNC(=O)C2CCN(c3nn4cc(-c5ccc(F)cc5)nc4s3)CC2)cc1 | -5.73% |  |
| COc1cc(C(=O)NCCc2csc3nc(-c4ccccc4C)nn23)cc(OC)c1OC | -2.62% |  |
| Cc1c(C(=O)NCCCc2ccccc2)cccc1[N+](=O)[O-] | -7.93% [at 1.84 µM] |  |
| Cc1ccc(NC(=O)C(=O)NCc2ccc(/C=N/NC(=O)c3c(C)nc4cc(C)ccn34)o2)cc1 | 8.36% |  |
| COC(=O)c1nc2ccccc2s1 | 6.87% |  |
| CCCn1c(SCC(=O)Nc2ccc(C)c(S(=O)(=O)N3CCOCC3)c2)n[nH]c1=O | 11.9% |  |
| Cc1cc(C)c(NC(=O)c2oc3ccccc3c2COc2ccccc2)c(C)c1 | 16.4% |  |
| COc1cccc(N2CCN(S(=O)(=O)c3cc(Br)cc4c3N(C(=O)C3CC3)CC4)CC2)c1 | -22.6% |  |
| Cc1ccc(OCC(=O)OCc2cc(=O)n3nc(C4CC4)sc3n2)cc1 | -8.09% |  |

| SMILES | activity, negative = cell killing | Potency |
| --- | --- | --- |
| CCCCN1CC(c2nc3ccccc3n2CCCCOc2ccc(C)cc2C)CC1=O (stereo unspecified) | 15.7% |  |
| Cc1nn(Cc2ccc(Cl)cc2)c(Cl)c1/C=N/NC(=O)CNc1ccccc1F | 34.8% |  |
| CCOC(=O)/C(C#N)=C/c1ccc(N2CCN(Cc3ccccc3)CC2)cc1 | 2.74% [at 1.84 µM] |  |
| O=C(Nc1cccc(F)c1)c1coc(=O)c(Br)c1 | 22% |  |
| COc1ccccc1Nc1cc(C(=O)NCCCN(C)C2CCCCC2)c2ccccc2n1 |  | 12.6 µM (active) |
| CCc1ccccc1N1C(=O)CN(S(=O)(=O)CC)CC1(C)C(=O)NC1CCCCC1 (stereo unspecified) | 2.03% |  |
| CCc1ccc(C2CC(=O)c3c([nH]c(C(=O)OCc4ccc(C)cc4)c3C)C2)cc1 (stereo unspecified) | 15.3% |  |
| CC(=O)c1sc(N2C(=O)c3oc4ccccc4c(=O)c3C2c2ccc(C)cc2)nc1C (stereo unspecified) | -20.5% |  |
| Cc1ccc(NC(=O)c2nc(S(=O)(=O)Cc3cccc(C)c3)ncc2Cl)cc1 |  | 22.4 µM (active) |
| Cc1ccc(NS(=O)(=O)c2ccc3c(c2)CC(=O)N3)cc1Cl | -10.8% |  |
| CCCCCCCCC(=O)NCCOc1ccccc1 | 25.4% |  |
| CCOc1ccc(C(=O)/C=C/c2cn(CC(O)CN3CCCCCC3)c3ccccc23)cc1 (stereo unspecified) |  | 12.6 µM (active) |
| CCCCOc1ccc(Cn2c(=O)oc3ccc(C)cc32)cc1OC | -20.1% |  |
| CCc1nn(CCCC(=O)NCc2ccc(C)cc2)c(=O)c2cc3occc3n12 | -21.6% |  |
| O=C(Cc1ccc(Cl)cc1)NCC(c1cccs1)S(=O)(=O)c1ccc(Cl)cc1 (stereo unspecified) | 18.8% |  |
| CCn1c(CNC(=O)c2ccccc2)nnc1SCC(=O)N1CCN(c2ccccc2)CC1 | 6.06% |  |
| COc1ccc(NC(=O)Cn2c(=O)n(CCC(C)C)c(=O)c3cccnc32)cc1Cl | -16.3% |  |
| CCCS(=O)(=O)c1ncc(Cl)c(C(=O)Nc2scc(-c3ccccc3)c2C(=O)OCC)n1 | -27.2% |  |
| O=C(Nc1c2c(nc3ccccc13)CCCC2)c1ccccc1Br | 12.7% |  |
| C=Cc1ccc(Cn2c(C(=O)O)c(CNC3CCCC3)c3ccc(C)cc32)cc1 | -17.8% |  |
| O=C(Cc1cccs1)Nc1nnc(SCc2ccc(F)cc2)s1 | 5.89% |  |
| Cc1ccc(S(=O)(=O)NC2(C(F)(F)F)NC(=O)N(CCc3ccccc3)C2=O)cc1 (stereo unspecified) | 0.252% |  |
| COc1ccc2cc(-c3nc(Cl)c4c5c(sc4n3)CC(C)CC5)c(=O)oc2c1 (stereo unspecified) | -14.6% |  |
